Our source for the log2 fold change values is the supplement of paper PMC10849652.

The full data set covers some 7,900 targets. This sample favours those with a hit. About 0.6% of all pairs of compound and target were hits.

Sequence of UniProt Q15642 (Q15642 whole entry, looked up): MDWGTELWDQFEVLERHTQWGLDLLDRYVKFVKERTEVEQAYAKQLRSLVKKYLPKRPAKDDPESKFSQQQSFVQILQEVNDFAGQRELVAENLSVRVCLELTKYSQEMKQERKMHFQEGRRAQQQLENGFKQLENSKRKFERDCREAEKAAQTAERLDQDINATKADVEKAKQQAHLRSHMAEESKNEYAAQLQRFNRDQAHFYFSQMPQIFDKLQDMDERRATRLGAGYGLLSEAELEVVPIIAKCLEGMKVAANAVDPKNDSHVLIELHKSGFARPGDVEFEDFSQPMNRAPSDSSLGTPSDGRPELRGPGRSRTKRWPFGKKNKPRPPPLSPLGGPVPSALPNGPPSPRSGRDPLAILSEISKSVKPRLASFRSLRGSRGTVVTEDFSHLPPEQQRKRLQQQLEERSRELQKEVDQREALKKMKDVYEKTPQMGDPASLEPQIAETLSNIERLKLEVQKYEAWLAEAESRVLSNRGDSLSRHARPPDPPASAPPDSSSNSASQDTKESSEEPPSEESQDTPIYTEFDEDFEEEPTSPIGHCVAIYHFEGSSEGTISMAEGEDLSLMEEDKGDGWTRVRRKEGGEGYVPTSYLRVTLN
Sequence of UniProt Q5T3F8 (Q5T3F8 whole entry, looked up): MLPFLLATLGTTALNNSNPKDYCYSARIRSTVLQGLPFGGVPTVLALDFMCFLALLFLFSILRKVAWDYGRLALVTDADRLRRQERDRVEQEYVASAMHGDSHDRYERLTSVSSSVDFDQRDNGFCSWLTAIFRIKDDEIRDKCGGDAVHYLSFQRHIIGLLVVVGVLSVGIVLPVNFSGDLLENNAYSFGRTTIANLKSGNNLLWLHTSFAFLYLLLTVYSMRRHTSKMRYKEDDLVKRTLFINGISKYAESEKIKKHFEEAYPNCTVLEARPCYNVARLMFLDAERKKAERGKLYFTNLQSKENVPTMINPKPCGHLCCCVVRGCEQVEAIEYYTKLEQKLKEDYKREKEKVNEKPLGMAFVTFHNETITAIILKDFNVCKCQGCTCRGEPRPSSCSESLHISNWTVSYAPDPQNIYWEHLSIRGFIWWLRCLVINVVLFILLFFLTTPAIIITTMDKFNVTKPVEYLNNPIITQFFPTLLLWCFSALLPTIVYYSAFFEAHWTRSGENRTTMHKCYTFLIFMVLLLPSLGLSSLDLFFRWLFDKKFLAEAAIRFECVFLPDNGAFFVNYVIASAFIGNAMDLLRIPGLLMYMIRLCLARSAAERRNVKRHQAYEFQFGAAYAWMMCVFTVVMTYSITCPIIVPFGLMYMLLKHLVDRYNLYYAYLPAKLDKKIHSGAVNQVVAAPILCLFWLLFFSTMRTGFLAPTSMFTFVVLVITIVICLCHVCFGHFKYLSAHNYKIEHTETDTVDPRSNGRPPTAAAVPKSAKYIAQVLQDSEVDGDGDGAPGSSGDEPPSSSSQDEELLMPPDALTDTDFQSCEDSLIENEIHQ
Sequence of UniProt O75717 (O75717 whole entry, looked up): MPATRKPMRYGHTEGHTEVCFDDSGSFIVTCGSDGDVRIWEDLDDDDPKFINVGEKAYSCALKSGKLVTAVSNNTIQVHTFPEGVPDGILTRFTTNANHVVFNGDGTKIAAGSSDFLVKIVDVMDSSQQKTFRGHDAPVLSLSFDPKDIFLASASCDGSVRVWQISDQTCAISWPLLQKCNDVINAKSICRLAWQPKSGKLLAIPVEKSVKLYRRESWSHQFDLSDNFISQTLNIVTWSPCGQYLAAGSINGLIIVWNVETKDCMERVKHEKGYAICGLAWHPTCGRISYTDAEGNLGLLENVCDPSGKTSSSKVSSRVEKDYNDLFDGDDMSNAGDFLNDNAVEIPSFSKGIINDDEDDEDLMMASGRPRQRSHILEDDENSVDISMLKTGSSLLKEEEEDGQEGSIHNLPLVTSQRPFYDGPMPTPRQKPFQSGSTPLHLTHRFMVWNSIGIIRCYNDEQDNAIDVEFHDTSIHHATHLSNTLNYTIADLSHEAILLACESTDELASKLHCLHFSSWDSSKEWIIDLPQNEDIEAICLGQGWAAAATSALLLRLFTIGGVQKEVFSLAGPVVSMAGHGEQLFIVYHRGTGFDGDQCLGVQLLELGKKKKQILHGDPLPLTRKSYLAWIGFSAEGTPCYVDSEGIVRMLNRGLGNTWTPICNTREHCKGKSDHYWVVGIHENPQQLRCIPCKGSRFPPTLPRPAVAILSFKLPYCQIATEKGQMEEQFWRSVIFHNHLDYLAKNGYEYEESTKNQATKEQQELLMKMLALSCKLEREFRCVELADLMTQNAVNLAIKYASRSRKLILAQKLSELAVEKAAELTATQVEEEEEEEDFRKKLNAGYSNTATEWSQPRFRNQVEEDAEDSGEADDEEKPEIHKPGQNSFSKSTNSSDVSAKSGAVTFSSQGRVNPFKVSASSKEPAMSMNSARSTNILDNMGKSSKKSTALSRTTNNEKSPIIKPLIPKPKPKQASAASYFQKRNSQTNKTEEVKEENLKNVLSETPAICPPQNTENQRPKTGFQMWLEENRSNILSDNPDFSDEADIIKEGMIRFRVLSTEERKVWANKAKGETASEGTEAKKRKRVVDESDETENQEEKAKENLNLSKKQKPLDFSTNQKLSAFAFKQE
Sequence of WASHC2C, A0A096LPC5 (A0A096LPC5 whole entry, looked up): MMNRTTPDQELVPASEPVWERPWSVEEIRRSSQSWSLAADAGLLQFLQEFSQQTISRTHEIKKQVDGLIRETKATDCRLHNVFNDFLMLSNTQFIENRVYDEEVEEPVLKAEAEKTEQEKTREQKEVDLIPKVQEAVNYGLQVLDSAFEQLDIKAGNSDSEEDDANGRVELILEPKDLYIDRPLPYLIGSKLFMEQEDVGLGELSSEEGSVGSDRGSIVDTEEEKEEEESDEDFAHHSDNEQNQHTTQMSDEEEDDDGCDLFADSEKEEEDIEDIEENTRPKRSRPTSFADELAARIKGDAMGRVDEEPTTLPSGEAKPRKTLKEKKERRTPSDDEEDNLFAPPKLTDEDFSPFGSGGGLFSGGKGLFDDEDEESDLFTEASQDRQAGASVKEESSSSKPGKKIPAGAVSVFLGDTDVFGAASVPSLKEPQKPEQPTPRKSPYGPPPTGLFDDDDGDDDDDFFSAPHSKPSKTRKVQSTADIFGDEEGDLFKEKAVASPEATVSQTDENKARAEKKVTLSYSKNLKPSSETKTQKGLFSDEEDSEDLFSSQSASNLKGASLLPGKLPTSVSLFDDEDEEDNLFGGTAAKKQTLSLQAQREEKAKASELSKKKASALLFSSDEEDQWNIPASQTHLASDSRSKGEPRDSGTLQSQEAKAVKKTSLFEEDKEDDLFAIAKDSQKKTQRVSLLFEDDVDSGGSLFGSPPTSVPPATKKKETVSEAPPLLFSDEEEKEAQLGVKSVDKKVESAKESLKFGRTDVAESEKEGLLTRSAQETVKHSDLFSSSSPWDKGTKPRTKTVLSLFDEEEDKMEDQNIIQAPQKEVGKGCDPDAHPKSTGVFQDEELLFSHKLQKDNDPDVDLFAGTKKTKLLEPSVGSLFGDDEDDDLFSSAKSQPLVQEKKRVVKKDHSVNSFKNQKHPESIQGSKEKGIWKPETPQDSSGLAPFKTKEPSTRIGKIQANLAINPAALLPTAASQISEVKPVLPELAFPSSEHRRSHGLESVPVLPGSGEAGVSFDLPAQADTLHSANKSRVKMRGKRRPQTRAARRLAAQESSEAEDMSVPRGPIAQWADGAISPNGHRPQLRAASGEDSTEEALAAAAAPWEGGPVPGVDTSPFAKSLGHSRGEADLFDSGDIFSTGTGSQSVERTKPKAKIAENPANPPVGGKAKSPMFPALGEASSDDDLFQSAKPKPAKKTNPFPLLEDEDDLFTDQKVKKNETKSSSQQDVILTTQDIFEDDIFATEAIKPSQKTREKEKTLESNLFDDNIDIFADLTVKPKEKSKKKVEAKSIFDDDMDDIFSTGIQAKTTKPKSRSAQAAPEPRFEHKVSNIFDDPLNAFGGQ
Sequence of UniProt Q8IY95 (Q8IY95 whole entry, looked up): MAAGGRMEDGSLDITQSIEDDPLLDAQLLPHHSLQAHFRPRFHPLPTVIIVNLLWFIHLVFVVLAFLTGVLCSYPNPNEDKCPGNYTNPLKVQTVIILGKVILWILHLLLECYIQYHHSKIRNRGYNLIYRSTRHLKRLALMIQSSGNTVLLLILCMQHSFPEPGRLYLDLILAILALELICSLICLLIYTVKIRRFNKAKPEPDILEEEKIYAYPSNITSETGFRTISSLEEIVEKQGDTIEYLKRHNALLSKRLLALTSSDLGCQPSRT
Sequence of UniProt O14773 (O14773 whole entry, looked up): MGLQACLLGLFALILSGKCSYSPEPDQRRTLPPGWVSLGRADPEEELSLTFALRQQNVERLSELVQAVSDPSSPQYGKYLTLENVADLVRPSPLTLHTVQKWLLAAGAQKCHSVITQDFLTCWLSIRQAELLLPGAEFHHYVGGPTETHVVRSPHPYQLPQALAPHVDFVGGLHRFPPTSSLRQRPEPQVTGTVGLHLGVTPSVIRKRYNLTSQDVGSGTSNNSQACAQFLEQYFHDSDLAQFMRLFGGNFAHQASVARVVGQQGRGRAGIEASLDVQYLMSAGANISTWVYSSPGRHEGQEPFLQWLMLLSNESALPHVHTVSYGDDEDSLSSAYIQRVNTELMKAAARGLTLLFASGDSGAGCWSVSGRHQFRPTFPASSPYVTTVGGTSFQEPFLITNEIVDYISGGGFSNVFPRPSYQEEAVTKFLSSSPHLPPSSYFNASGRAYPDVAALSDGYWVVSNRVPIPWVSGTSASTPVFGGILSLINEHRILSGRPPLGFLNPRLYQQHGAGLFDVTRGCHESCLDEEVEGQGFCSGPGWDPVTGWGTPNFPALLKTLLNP
Sequence of UniProt Q969T4 (Q969T4 whole entry, looked up): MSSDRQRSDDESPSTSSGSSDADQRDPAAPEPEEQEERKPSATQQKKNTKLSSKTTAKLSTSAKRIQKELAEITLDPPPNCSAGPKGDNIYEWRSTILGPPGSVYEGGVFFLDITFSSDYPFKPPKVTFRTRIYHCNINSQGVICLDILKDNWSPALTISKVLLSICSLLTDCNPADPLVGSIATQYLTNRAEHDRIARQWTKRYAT

Compound in the test: Cc1cc(Nc2cc(N3CCN(C)CC3)nc(Sc3ccc(NC(=O)C4CC4)cc3)n2)n[nH]1 [tozasertib]
Put plainly: log2 fold change, soluble protein after heating vs DMSO (PISA); higher = thermal stabilisation; K562 cells, 10 uM, 30 min; active = over 0.2 and 3.5 SD of the protein, either way, in both replicates (recomputed). The essentials: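 Soluble protein was quantified by TMTpro 16plex LC-MS/MS after channel sums were equalised. It was obtained as the supernatant after 21,000xg for 90 min from pooled aliquots of K562 cells (2×10^6 cells/mL, 10 μM compound, 30 min) heated for 3 min across 48°C-58°C and extracted in PBS with 0.5% NP-40 at 4°C. Thermal stability values are relative to control samples and come from duplicates. They are given as log2 fold changes.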
Consider TMEM214 (UniProt Q6NUQ4), for which the log2 fold change is 0.028 (inactive).
The result for WDR62 isoform 4 (UniProt O43379) reads -0.068 (inactive); that for VPS11 (UniProt Q9H270), 0.034 (inactive).
The result for WASHC2C, A0A096LPC5 reads 0.007 (inactive); that for WNK1 isoform 7 (UniProt Q9H4A3), 0.001 (inactive).
Take VPS52 (UniProt Q8N1B4): the log2 fold change is 0.022 (inactive).
The result for TPM2 (UniProt P07951) reads 0 (inactive); that for WASHC2A (UniProt Q641Q2), 0.062 (inactive); that for TRAPPC11 (UniProt Q7Z392), 0.021 (inactive).
The result for WDHD1 (UniProt O75717) reads 0.09 (inactive); that for TXNIP (UniProt Q9H3M7), -0.06 (inactive).
For VPS41 (UniProt P49754) the value was 0.01 (inactive); for TRIP10 (UniProt Q15642), -0.003 (inactive); for TRIP10 isoform 2 (UniProt Q15642), 0.101 (inactive).
In the case of USP48 isoform 8 (UniProt Q86UV5), the log2 fold change was 0.334 (inactive).
For VPS8 (UniProt Q8N3P4) the value was 0.065 (inactive).
For TOM1L1 (UniProt O75674), the log2 fold change is -0.03 (inactive).
As for TMTC3 (UniProt Q6ZXV5), the log2 fold change was -0.012 (inactive).
For TPP1 (UniProt O14773) the value was -0.009 (inactive).
The result for VPS28 (UniProt Q9UK41) reads 0 (inactive); that for TMEM9 (UniProt Q9P0T7), -0.049 (inactive).
The result for TNPO3 (UniProt Q9Y5L0) reads 0.087 (inactive).
With WAPL isoform 3 (UniProt Q7Z5K2), the log2 fold change is 0.052 (inactive).
The result for TMEM192 (UniProt Q8IY95) reads -0.008 (inactive); that for UHRF1BP1L (UniProt A0JNW5), -0.025 (inactive).
Consider TTI1 (UniProt O43156), for which the log2 fold change was 0.041 (inactive).
In the case of USP34 (UniProt Q70CQ2), the log2 fold change is 0.061 (inactive).
For UBE2E3 (UniProt Q969T4) the value was 0.061 (inactive).
For VDAC1 (UniProt P21796) the value was 0 (inactive).
Regarding TRMT10A (UniProt Q8TBZ6), the log2 fold change was -0.031 (inactive).
In the case of USP25 isoform 3 (UniProt Q9UHP3), the log2 fold change is 0.036 (inactive).
For the target UBAP1 isoform 4 (UniProt Q9NZ09), the log2 fold change was 0.399 (inactive).
The result for TMEM63B (UniProt Q5T3F8) reads -0.007 (inactive); that for USP24 (UniProt Q9UPU5), 0.045 (inactive).
On to WDR41 (UniProt Q9HAD4), for which the log2 fold change was -0.002 (inactive).
Consider TRAM1 (UniProt Q15629), for which the log2 fold change was -0.124 (inactive).
